Assay results taken from PubChem BioAssay (NCATS).
Inconclusive results are not listed. A call without a number means that no potency is given here. Active and inactive are the calls of the source. The call rests on the fitted dose curve; in most records, active means well fitted inhibition curve with a large enough effect; inconclusive means small, poorly fitted or top-dose-only effect; inactive means flat fitted curve, though single readings scatter.

How the values were obtained:
Assay in all cases: qHTS profiling for inhibitors of Plasmodium falciparum proliferation (AID 504749); further: nearly all actives have a fitted effect of over 60% in size
Conditions in all cases: P. falciparum in erythrocytes, SYBR Green DNA, 72 h; series mostly up to 28.7 µM
CP194 = system: CP194
Outline: (§1)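 Infected RBCs, 0.3% parasitemia/2.5% Hct final; cpd 72 h, 37 C, 5% CO2; lysis buffer with saponin/triton/SYBR Green I, o/n RT dark; FI 485/535; norm. to artemisinin (0.29 uM) and DMSO.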

CP201 = system: CP201
Outline: as §1

CP203 = system: CP203
Outline: as §1

CP211 = system: CP211
Outline: as §1

CP215 = system: CP215
Outline: as §1

CP217 = system: CP217
Outline: as §1

CP237 = system: CP237
Outline: as §1

CP238 = system: CP238
Outline: as §1

CP247 = system: CP247
Outline: as §1

CP250 = system: CP250
Outline: as §1

CP252 = system: CP252
Outline: as §1

CP256 = system: CP256
Outline: as §1

CP260 = system: CP260
Outline: as §1

CP262 = system: CP262
Outline: as §1

CP265 = system: CP265
Outline: as §1

CP266 = system: CP266
Outline: as §1

CP268 = system: CP268
Outline: as §1

CP269 = system: CP269
Outline: as §1

CP286 = system: CP286
Outline: as §1

CP291 = system: CP291
Outline: as §1
Potency means the concentration at half of the fitted maximal effect.

Row | SMILES | Potency (CP194) | Potency (CP201) | Potency (CP203) | Potency (CP211) | Potency (CP215) | Potency (CP217) | Potency (CP237) | Potency (CP238) | Potency (CP247) | Potency (CP250) | Potency (CP252) | Potency (CP256) | Potency (CP260) | Potency (CP262) | Potency (CP265) | Potency (CP266) | Potency (CP268) | Potency (CP269) | Potency (CP286) | Potency (CP291)
1 | CC=CC1=C(C(=O)O)N2C(=O)[C@H](NC(=O)[C@H](N)c3ccc(O)cc3)[C@@H]2SC1 | inactive | inactive | inactive | inactive | inactive | inactive | inactive | inactive | inactive | inactive | inactive | inactive | inactive | inactive | inactive | inactive | inactive | inactive | inactive | inactive
2 | COC(=O)C1=C(C)NC(C)=C(C(=O)OCCN2CCN(C(c3ccccc3)c3ccccc3)CC2)C1c1cccc([N+](=O)[O-])c1 (centres undefined) | 5360 nM (active) | 7570 nM (active) | 3790 nM (active) | 3790 nM (active) | 3380 nM (active) | 3160 nM (active) | 3160 nM (active) | 2510 nM (active) | 3980 nM (active) | 4470 nM (active) | 2820 nM (active) | 3550 nM (active) | 2510 nM (active) | 4780 nM (active) |  | 6750 nM (active) | 4780 nM (active) | 4260 nM (active) | 2510 nM (active) | 4780 nM (active)
3 | Nc1ccn([C@@H]2O[C@H](CO)[C@H](O)C2(F)F)c(=O)n1 | 6750 nM (active) | 2130 nM (active) | 2690 nM (active) | 2390 nM (active) | 6010 nM (active) | 4470 nM (active) | 3550 nM (active) | 3980 nM (active) | 1410 nM (active) | 5010 nM (active) | 3550 nM (active) | 1580 nM (active) | 3980 nM (active) | 2690 nM (active) | 3980 nM (active) | 4780 nM (active) | 6010 nM (active) | 4780 nM (active) | 3980 nM (active) | 4260 nM (active)
4 | CC(C)(C)NC(=O)[C@H]1CN(Cc2cccnc2)CCN1C[C@@H](O)C[C@@H](Cc1ccccc1)C(=O)N[C@H]1c2ccccc2C[C@H]1O | 15100 nM (active) | 16900 nM (active) |  |  | 15100 nM (active) | 11200 nM (active) | 8910 nM (active) |  | 11200 nM (active) |  | 12600 nM (active) |  |  | inactive |  |  |  | 13500 nM (active) |  | 15100 nM (active)
5 | C[C@H]1C[C@@H]2[C@@H]([C@@H](O)C[C@@]3(C)[C@H]2CC[C@]3(O)C(=O)CO)[C@@]2(C)C=CC(=O)C=C12 | inactive | inactive | inactive | inactive | inactive | inactive | inactive | inactive | inactive | inactive | inactive | inactive | inactive | inactive | inactive | inactive | inactive | inactive | inactive | inactive
6 | CN1c2cc(O)c(N=NC(N)=O)cc2CC1S(=O)(=O)O (centres undefined) | inactive | inactive | inactive | inactive | inactive | inactive | inactive | inactive | inactive | inactive | inactive | inactive | inactive | inactive | inactive | inactive | inactive | inactive | inactive | inactive
7 | O=C(O)CO.[NH2-].[NH2-].[Pt+2] | inactive | inactive | inactive | inactive | inactive | inactive | inactive | inactive | inactive | inactive | inactive | inactive | inactive | inactive | inactive | inactive | inactive | inactive | inactive | inactive
8 | COc1cc(C(=O)NS(=O)(=O)c2ccccc2C)ccc1Cc1cn(C)c2ccc(NC(=O)OC3CCCC3)cc12 |  | inactive |  |  |  |  | inactive | inactive |  | inactive | inactive | inactive | inactive | inactive | inactive | inactive | inactive |  | inactive | inactive
9 | CC1(C)O[C@@H]2C[C@@H]3[C@H]4C[C@@H](F)C5=CC(=O)C=C[C@]5(C)[C@@]4(F)[C@@H](O)C[C@]3(C)[C@]2(C(=O)CO)O1 | 15100 nM (active) |  |  |  |  | inactive | inactive | inactive | inactive | inactive | inactive | inactive | inactive | inactive | inactive |  |  |  | inactive | 
10 | CC[C@H]1CN2CCc3cc(OC)c(OC)cc3[C@H]2C[C@@H]1C[C@@H]1NCCc2cc(OC)c(OC)cc21 | 601 nM (active) | 675 nM (active) | 379 nM (active) | 675 nM (active) | 536 nM (active) | 708 nM (active) | 126 nM (active) | 316 nM (active) | 398 nM (active) | 316 nM (active) | 562 nM (active) | 355 nM (active) | 126 nM (active) | 757 nM (active) | 447 nM (active) | 675 nM (active) | 426 nM (active) | 301 nM (active) | 158 nM (active) | 269 nM (active)
11 | COC(=O)C[C@](O)(CCCC(C)(C)O)C(=O)O[C@@H]1C(OC)=C[C@]23CCCN2CCc2cc4c(cc2[C@H]13)OCO4 | 37.9 nM (active) | 42.6 nM (active) | 33.8 nM (active) | 30.1 nM (active) | 33.8 nM (active) | 31.6 nM (active) | 15.8 nM (active) | 28.2 nM (active) | 17.8 nM (active) | 28.2 nM (active) | 31.6 nM (active) | 31.6 nM (active) | 28.2 nM (active) | 33.8 nM (active) | 31.6 nM (active) |  | 37.9 nM (active) | 33.8 nM (active) | 28.2 nM (active) | 33.8 nM (active)
12 | CCC1=C[C@@H]2CN(C1)Cc1c([nH]c3ccccc13)[C@@](C(=O)OC)(c1cc3c(cc1OC)N(C)[C@@H]1[C@@](O)(C(=O)OC)[C@H](OC(C)=O)[C@]4(CC)C=CCN5CC[C@]31[C@@H]54)C2 | 3380 nM (active) | 4780 nM (active) | 3010 nM (active) | 3380 nM (active) | 2130 nM (active) | 2510 nM (active) | 3980 nM (active) | 2820 nM (active) | 3550 nM (active) | 3980 nM (active) | 2820 nM (active) | 2000 nM (active) | 2820 nM (active) | 3010 nM (active) | 2000 nM (active) | 4260 nM (active) | 3380 nM (active) | 1900 nM (active) | 2000 nM (active) | 3010 nM (active)
13 | O=c1[nH]c(=O)n(C2CCCO2)cc1F (centres undefined) | inactive | inactive | inactive | inactive |  | inactive | inactive | inactive | inactive | inactive | inactive | inactive | inactive | inactive | inactive | inactive | inactive | inactive | inactive | inactive
14 | Nc1ccc(S(=O)(=O)Nc2ncccn2)cc1 | inactive | inactive | inactive | inactive |  | inactive | inactive | inactive | inactive | inactive | inactive | inactive | inactive | inactive | inactive | inactive | inactive | inactive | inactive | inactive
15 | COc1c(N2C[C@@H]3CCCN[C@H]3C2)c(F)cc2c(=O)c(C(=O)O)cn(C3CC3)c12 | inactive | inactive | inactive | inactive | inactive | inactive |  | inactive | inactive | inactive | inactive | inactive | inactive | inactive | inactive | inactive |  | inactive | inactive | inactive
16 | Nc1ccn([C@@H]2CS[C@H](CO)O2)c(=O)n1 | inactive | inactive | inactive | inactive | inactive | inactive | inactive | inactive | inactive | inactive | inactive | inactive | inactive | inactive | inactive | inactive | inactive | inactive | inactive | inactive
